Assay results taken from PubChem BioAssay (NCATS).
Inconclusive results are not listed. Active and inactive are the calls of the source. Calls follow the shape of the dose curve; as a rule, active = well fitted curve in the direction sought with a large enough effect; inconclusive = small, poorly fitted or top-dose-only effect, or another doubt; inactive = no such curve, though single readings can be large; an effect the other way counts as inactive or inconclusive.

Columns and labels:
HaCat [1] = experiment: Cytotoxic Profiling of Annotated Libraries Using Quantitative High-Throughput Screening (AID 1296008); conditions: Five cell lines viability, CellTiter-Glo ATP luminescence, 48-72 h; max response: active compounds read low; also: nearly all actives have a fitted effect of over 60% in size; also: potency is read from the fitted curve at half-maximal effect; as to max response: % is scaled to controls: 0 for no effect and ±100 for the full control effect
Method in brief: (§1)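 Cells exposed to compounds for 48 or 72 hr at 37 degrees Celsius. Viability read as ATP-coupled luminescence with CellTiter-Glo after 10 min at room temperature.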

KB-3-1 = experiment: as above; conditions: Five cell lines viability, CellTiter-Glo ATP luminescence, 48-72 h; max response: active compounds read low
Method in brief: as §1

NIH3T3 = experiment: as above; conditions: Five cell lines viability, CellTiter-Glo ATP luminescence, 48-72 h; max response: active compounds read low
Method in brief: as §1

C33A = experiment: Primary qHTS to identify gynecologic anti-cancer compounds using libraries of approved drugs and bioactive compounds (AID 1345084); conditions: Gynecologic cancer cell panel viability, ATPlite luminescence, 48 h; series mostly up to 57.5 µM; also: nearly all actives have a fitted effect of over 55% in size; also: potency is read from the fitted curve at half-maximal effect; as to activity change, negative = cytotoxicity: % is scaled to controls: 0 for no effect and ±100 for the full control effect
Method in brief: (§2)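 Five-concentration response, 48 h; readout is ATP-driven luciferase luminescence.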

CAOV3 = experiment: as above; conditions: Gynecologic cancer cell panel viability, ATPlite luminescence, 48 h; series mostly up to 57.5 µM
Method in brief: as §2

CASKI = experiment: as above; conditions: Gynecologic cancer cell panel viability, ATPlite luminescence, 48 h; series mostly up to 57.5 µM
Method in brief: as §2

Es-2 = experiment: as above; conditions: Gynecologic cancer cell panel viability, ATPlite luminescence, 48 h; series mostly up to 57.5 µM
Method in brief: as §2

HeLa = experiment: as above; conditions: Gynecologic cancer cell panel viability, ATPlite luminescence, 48 h; series mostly up to 57.5 µM
Method in brief: as §2

OV90 = experiment: as above; conditions: Gynecologic cancer cell panel viability, ATPlite luminescence, 48 h; series mostly up to 57.5 µM
Method in brief: as §2

PA-1 = experiment: as above; conditions: Gynecologic cancer cell panel viability, ATPlite luminescence, 48 h; series mostly up to 57.5 µM
Method in brief: as §2

SKOV3 = experiment: as above; conditions: Gynecologic cancer cell panel viability, ATPlite luminescence, 48 h; series mostly up to 57.5 µM
Method in brief: as §2

HACAT [2] = experiment: qHTS assay to identify novel small-molecules to repurpose for Merkel cell carcinoma treatment (AID 1296009); conditions: MCC and control cell lines, CellTiter-Glo viability, 72 h; at 44.8 µM (top of the series) unless noted; also: nearly all actives have a fitted effect of over 60% in size
Method in brief: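 Dose-response viability screen; 72 hr exposure at 37 degree celsius; CellTiter-Glo added, 10 min room temperature, luminescence read; RLUs scaled between no-cell and DMSO wells.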

JEG-3 = experiment: Primary qHTS to identify gynecologic anti-cancer compounds using libraries of approved drugs and bioactive compounds (AID 1345084); conditions: Gynecologic cancer cell panel viability, ATPlite luminescence, 48 h; series mostly up to 57.5 µM; also: nearly all actives have a fitted effect of over 55% in size; also: potency is read from the fitted curve at half-maximal effect; as to activity change, negative = cytotoxicity: % is scaled to controls: 0 for no effect and ±100 for the full control effect
Method in brief: as §2

Hek293T = experiment: as above; conditions: Gynecologic cancer cell panel viability, ATPlite luminescence, 48 h, control line for the selectivity index; series mostly up to 57.5 µM
Method in brief: as §2

C=C1/C(=C/C=C2\CCC[C@]3(C)[C@@H]([C@@H](C)OCCC(O)(CC)CC)CC[C@@H]23)C[C@@H](O)C[C@@H]1O
inactive: max response (HaCat [1]) -5.69% | max response (KB-3-1) -12.7% | max response (NIH3T3) -34.7% | Potency (C33A) | Potency (CAOV3) | Potency (CASKI) | Potency (Es-2) | Potency (HeLa) | Potency (OV90) | Potency (PA-1) | Potency (SKOV3)

O=C(CCl)Nc1cccc(NC2=NS(=O)(=O)c3ccccc32)c1
active: Potency (KB-3-1) 14.6 µM
inactive: outcome (HaCat [1]) | outcome (HACAT [2]) | Potency (Es-2) | Potency (JEG-3) | Potency (OV90)

CC1CCC(=O)CC(SCC(O)C(=O)O)CCC(=O)O1 (stereo not drawn)
inactive: max response (HaCat [1]) -8.22% | max response (KB-3-1) -25.6% | max response (NIH3T3) -15.1% | Potency (C33A) | Potency (CASKI) | Potency (Es-2) | Potency (HeLa) | Potency (Hek293T) | Potency (JEG-3) | Potency (OV90) | Potency (PA-1) | Potency (SKOV3)

C[C@H]1CC[C@@]2(OC1)O[C@H]1CC3[C@@H]4CC[C@@H]5C[C@@H](O[C@@H]6O[C@H](CO)[C@@H](O[C@@H]7O[C@H](CO[C@@H]8OC[C@@H](O)[C@H](O)[C@H]8O)[C@@H](O[C@@H]8O[C@H](CO)[C@H](O)[C@H](O)[C@H]8O)[C@H](O)[C@H]7O)[C@H](O)[C@H]6O)CC[C@]5(C)C4CC[C@]3(C)[C@H]1[C@@H]2C (stereo partly drawn)
inactive: max response (HaCat [1]) -10.6% | outcome (KB-3-1) | activity change, negative = cytotoxicity (C33A) -0.589% [at 11.6 µM] | activity change, negative = cytotoxicity (CAOV3) 0.154% [at 11.6 µM] | activity change, negative = cytotoxicity (CASKI) -0.139% [at 11.6 µM] | activity change, negative = cytotoxicity (Es-2) -0.634% [at 11.6 µM] | activity change, negative = cytotoxicity (HeLa) 17.3% [at 11.6 µM] | activity change, negative = cytotoxicity (Hek293T) -0.448% [at 11.6 µM] | activity change, negative = cytotoxicity (JEG-3) -1.5% [at 11.6 µM] | activity change, negative = cytotoxicity (OV90) -9.4% [at 11.6 µM] | activity change, negative = cytotoxicity (PA-1) -0.202% [at 11.6 µM] | activity change, negative = cytotoxicity (SKOV3) 11% [at 11.6 µM]

C[C@@H]1O[C@@H](O[C@H]2[C@@H]3C=CO[C@@H](O[C@@H]4O[C@H](CO)[C@@H](O)[C@H](O)[C@H]4O)[C@@H]3[C@@]3(CO)O[C@@H]23)[C@H](O)[C@H](OC(=O)/C=C/c2ccccc2)[C@H]1O
inactive: outcome (HaCat [1]) | outcome (KB-3-1) | outcome (HACAT [2]) inactive [at 17.4 µM] | Potency (C33A) | Potency (CAOV3) | Potency (CASKI) | Potency (Es-2) | Potency (HeLa) | Potency (Hek293T) | Potency (JEG-3) | Potency (OV90)

CC[C@H](C(=O)Nc1ccccc1N1CCCC1)c1ccccc1
inactive: max response (HaCat [1]) -11.1% | max response (KB-3-1) -2.95% | max response (NIH3T3) -0.387% | Potency (C33A) | Potency (CAOV3) | Potency (CASKI) | Potency (Hek293T) | Potency (JEG-3) | Potency (OV90) | Potency (PA-1)

OC1CCC(Nc2nc(-c3ccccc3)nc3[nH]ccc23)CC1 (stereo not drawn)
inactive: max response (HaCat [1]) -12.5% | max response (KB-3-1) 7.97% | max response (NIH3T3) -18.3% | Potency (C33A) | Potency (CAOV3) | Potency (Es-2) | Potency (HeLa) | Potency (Hek293T) | Potency (JEG-3) | Potency (OV90) | Potency (PA-1) | Potency (SKOV3)

O=C(C1CCCCC1)N(CCN1CCN(c2ccccc2O)CC1)c1ccccn1
inactive: outcome (HaCat [1]) | max response (KB-3-1) -15.9% | outcome (HACAT [2]) | Potency (C33A) | Potency (CAOV3) | Potency (Es-2) | Potency (HeLa) | Potency (Hek293T) | Potency (JEG-3) | Potency (OV90) | Potency (PA-1) | Potency (SKOV3)

COc1ccc(C2=NC(c3ccc(Cl)cc3)C(c3ccc(Cl)cc3)N2C(=O)N2CCNC(=O)C2)c(OC(C)C)c1 (stereo not drawn)
inactive: outcome (HaCat [1]) | outcome (KB-3-1) | outcome (HACAT [2]) | Potency (C33A) | Potency (CAOV3) | Potency (CASKI) | Potency (Es-2) | Potency (HeLa) | Potency (Hek293T) | Potency (JEG-3) | Potency (OV90)

COc1ccc(-c2ccccc2)cc1NS(=O)(=O)c1cc(Cl)cc(Cl)c1O
inactive: outcome (HaCat [1]) | max response (KB-3-1) 4.02% | outcome (HACAT [2]) inactive [at 17.4 µM] | Potency (C33A) | Potency (CAOV3) | Potency (SKOV3)

O=c1[nH]c([C@@H]2CCCN2)nc2c1oc1ccc(Cl)cc12
active: Potency (HaCat [1]) 1.46 µM
inactive: max response (KB-3-1) -19.5% | max response (NIH3T3) -23.2% | Potency (CAOV3) | Potency (CASKI) | Potency (Es-2) | Potency (Hek293T) | Potency (JEG-3) | Potency (OV90) | Potency (PA-1) | Potency (SKOV3)

C=C1[C@@H](OC(C)=O)CC[C@@]2(C)[C@@H](OC(C)=O)[C@H](OC(C)=O)C3=C(C)C[C@H](OC(=O)C(C)CC)[C@@H]([C@@H](OC(C)=O)[C@H]12)C3(C)C (stereo partly drawn)
inactive: Potency (OV90)
active: Potency (HaCat [1]) 1.93 µM | Potency (KB-3-1) 2.43 µM | Potency (NIH3T3) 5.44 µM

NC(=O)c1ccccc1Nc1ccnc(Nc2cccc(O)c2)n1
inactive: Potency (C33A)
active: Potency (HaCat [1]) 5.8 µM | Potency (KB-3-1) 8.2 µM | Potency (NIH3T3) 7.31 µM | Potency (CAOV3) 8.91 µM | Potency (CASKI) 12.6 µM | Potency (HeLa) 3.16 µM

CC(=O)OC[C@]12[C@H](OC(C)=O)C(=O)[C@@H]3[C@@H](O)[C@@]14O[C@@]3(C)COC(=O)c1cccnc1[C@@H](C)[C@H](C)C(=O)O[C@@H]([C@H](O)[C@@H]2OC(C)=O)[C@]4(C)O
inactive: outcome (HaCat [1]) | max response (NIH3T3) -17.4% | outcome (HACAT [2]) inactive [at 17.4 µM] | Potency (C33A) | Potency (CAOV3) | Potency (CASKI) | Potency (Es-2) | Potency (HeLa) | Potency (Hek293T) | Potency (JEG-3) | Potency (OV90) | Potency (PA-1) | Potency (SKOV3)
